Results published in PubChem BioAssay AID651702 (NMMLSC, 2012).
The whole screen tested about 360,000 compounds, of which about 2,400 (0.67%) were called active. The list comes from a sample in which actives are over-represented; it also holds similar structures and randomly drawn compounds. Unmarked numbers belong to inactive results.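 The calls were made as follows: active = inhibition above about 55% (limit read from the data); inconclusive = no clear call, values can overlap the other calls; inactive = the rest.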

Experiment: LAMP-1 surface exposure blockers, TALL-104 cells – cell-based, flow cytometry, MLPCN library, primary screen (AID 651702)
Conditions: TALL-104 LAMP-1 surface exposure, at 10 µM, active compounds read high, cells stimulated with thapsigargin and PMA

Row | Structure (SMILES) | inhibition
1 | COc1ccc(N=Nc2c(-c3ccc(OC)cc3)[nH]oc2=O)cc1 | -8.4%
2 | COc1ccc(C2(c3ccc(OC)cc3)NC(=O)N(CC(=O)Nc3cc(C)on3)C2=O)cc1 | 5.1%
3 | COc1ccc(-c2cc(=O)oc3cc(OC(C)C(=O)NCC4CCC(C(=O)O)CC4)ccc23)cc1 (configuration not stated) | 19.5%
4 | COC(=O)COc1ccc(C2NC(=O)NC(C)=C2C(=O)NCc2ccccc2)cc1OC (configuration not stated) | -3.7%
5 | O=C(CS(=O)(=O)c1cn(Cc2ccc(Cl)cc2)c2ccccc12)N1CCOCC1 | -1.9%
6 | COc1ccccc1CNc1nc(Nc2ccccc2Cl)c2sccc2n1 | 2%
7 | CCc1ccc(-c2cc3c(=O)n(CC(=O)NCCCN4CCN(Cc5ccccc5)CC4)nc(C)n3n2)cc1 | 57.5% (active)
8 | CC(C)(C)NS(=O)(=O)CC12CCC(CC1=O)C2(C)C (configuration not stated) | -2.4%
9 | N#Cc1ccc(C(C(=O)NCc2ccccc2)n2c(=O)c(-c3ccco3)nc3ccccc32)cc1 (configuration not stated) | 1.3%
10 | COc1cccc(NC(=O)CSc2nccn(-c3ccc4c(c3)OCCO4)c2=O)c1 | -0.2%
11 | Nc1nc(SCc2ccc([N+](=O)[O-])cc2)c2ncn(C3OC(CO)C(O)C3O)c2n1 (configuration not stated) | -2.7%
12 | COc1ccc(C(O)C(O)(C(=O)OC(C)C)c2ccc(C)cc2)cc1 (configuration not stated) | -2.2%
13 | CCNC(=O)COC(=O)CCNC(=O)c1cccc(C)c1 | -0.6%
14 | O=C(CCCN1CCc2[nH]c3ccc(F)cc3c2C1)c1ccc(F)cc1 | 38.3%
15 | O=C(Nc1ccc(Cl)cc1)Nc1nnc(/C=C/c2ccccc2)s1 | 70.9% (active)
16 | CCCC(C(=O)n1nc(C)cc1C)C(NS(=O)(=O)c1ccc(C)cc1)c1ccccc1 (configuration not stated) | 66% (active)
17 | CCOc1cnc(-c2c(-c3ccccc3Cl)noc2C)o1 | 1.2%
18 | COc1cc(OC)cc(-c2c(-c3ccc(F)cc3)c3cc(-c4ccc5cc[nH]c5c4)ccc3n2C)c1 | -0.5%
19 | CC(C)OC(=O)CC(=O)CC(O)c1cccc([N+](=O)[O-])c1 (configuration not stated) | -10.1%
20 | CCN(CC)CCCC(C)n1c2nc(=O)[nH]c(=O)c-2nc2cc(Cl)ccc21 (configuration not stated) | -0.7%
21 | Cc1cccc(-c2ncc(CN3CCC(CO)(CCCc4ccccc4)CC3)cn2)c1 | 2.3%
22 | CCCCCCCCCCOC(=O)Cn1c(COc2ccc(C)cc2)[n+](C)c2ccccc21 | 79.9% (active)

Row | Structure (SMILES) | inhibition
23 | CCOc1cc(/C=C(\C#N)c2nc(-c3cccs3)c(NC(C)=O)s2)ccc1O | 69.2% (active)
24 | CCOC(=O)CSc1nc2c(c(=O)n(Cc3ccccc3Cl)c(=O)n2C)n1C | -0.4%
25 | COc1ccc2cc(-c3[nH]ncc3CNCCn3nc(C)cc3C)ccc2c1 | 18.3%
26 | CC(C)CN1CC(C)C(=O)N(c2ccccc2)C1=S (configuration not stated) | 1.4%
27 | COc1ccc(-c2csc(Nc3ccc(O)cc3)n2)cc1 | 67.8% (active)
28 | CCOc1ccc(CN2CCN(Cc3c[nH]c4ccccc34)CC2)cc1 | 35.2%
29 | CCOc1ccc(NS(=O)(=O)c2ccc(C(=O)NCC(c3ccccc3OC)N3CCCC3)cc2)cc1 (configuration not stated) | -1.8%
30 | CC(C(=O)NCC1CCCCC1)N(C)Cc1cccc(Cl)c1 (configuration not stated) | 0.2%
31 | O=C(NCC(F)(F)F)Nc1nnc(C(F)(F)F)s1 | 4.2%
32 | CC(=O)C[C@H](O)CC(=O)[C@@H]1OC(=O)[C@@H](C)C/C=C\Cc2ccccc21 | -0.2%
33 | O=C(CSc1nnc(-c2ccoc2)o1)N1CCOCC1 | -6.6%
34 | Cc1coc2c(O)cc3c(c12)OC1(N2CCCCC2)C(=O)NCCCC31 (configuration not stated) | 68.1% (active)
35 | COc1cccc(OC)c1C(=O)N1CCN(Cc2ccccc2F)CC1 | 0.4%
36 | CCOc1cc(/C=N/NC(=O)CN2CCCCC2)ccc1O | 3.8%
37 | CCOC(=O)C1(CCOc2ccccc2)CCN(Cc2cc(OC)c(O)cc2Cl)CC1 | 84.5% (active)
38 | CC1CCC(NS(=O)(=O)c2ccc3c(c2)CC(=O)N3)CC1 (configuration not stated) | -3.8%
39 | Cc1oc(-c2ccccc2Cl)[n+]([O-])c1C | 58.5% (active)
40 | OC(COc1ccc(CN2CCSCC2)cc1)CN1CCCCC1 (configuration not stated) | 19.9%
41 | CCCCC(CC)CNCc1cccn1CCN1CCOCC1 (configuration not stated) | 19.8%
42 | Cc1ccc(C(C)C)c(OCc2nnc(SCC(=O)Nc3nccs3)n2C)c1 | 1.2%
43 | COc1ccc2c(c1)C(=C(C#N)C#N)C(=O)N2CCc1ccccc1 | 97.9% (active)
44 | CSc1nc2sc3c(c2c(=O)[nH]1)CCc1ccccc1-3 | -6.9%

Row | Structure (SMILES) | inhibition
45 | O=C(Cn1nnc(-c2ccc(CN3CCOCC3)cc2)n1)NC1CCCCC1 | -4.2%
46 | CCOC(=O)C1(C)CCCN(C(=O)c2ccc(F)c(Cl)c2)C1 (configuration not stated) | 71.1% (active)
47 | C=CCn1c(CCNC(=O)c2ccccc2F)nnc1SCC(=O)Nc1ccc(OC)cc1 | -1.4%
48 | Cc1cccc(N(C)C(=O)c2cc(S(=O)(=O)N3CCCCC3)c[nH]2)c1 | -3.8%
49 | COc1cccc(NC(=O)C2CCCN2C(=O)OCc2ccccc2)c1 (configuration not stated) | -0.8%
50 | COc1cc(Br)c(-c2sc(Nc3ccccc3)n[n+]2-c2ccccc2)cc1OC | -3.6%
51 | CCCCN(CCCC)CC(O)Cn1c2ccccc2c(=O)c2ccccc21 (configuration not stated) | 11.9%
52 | COc1ccc(CCNC(=O)NS(=O)(=O)c2ccc(C)cc2)cc1OC | -3.4%
53 | CCCCNC(=O)C(C)N(CCN(C)C)C(=O)CCCN1C(=O)NC(c2ccc(Cl)cc2)C(C(=O)OCc2ccccc2)=C1C (configuration not stated) | 65.1% (active)
54 | O=C(NCC1CCCO1)C(C(=O)c1ccccc1)n1cc(Cl)ccc1=O (configuration not stated) | 1.4%
55 | C#CCN1C(=O)C(O)(CC(=O)c2cc(OC)ccc2OC)c2ccccc21 (configuration not stated) | -1.2%
56 | COc1ccc(CN2CCN(Cc3cn(C)nc3-c3ccccc3)CC2CCO)c(C)c1C (configuration not stated) | 4.6%
57 | CSCC(NS(=O)(=O)c1ccc(C)cc1)C(=O)O (configuration not stated) | 1.8%
58 | CCOC(=O)C1(CCOc2ccccc2)CCN(C(=O)c2cncs2)CC1 | -0.8%
59 | COC(=O)c1ccccc1NC(=O)CSc1nc2c(c(=O)[nH]1)CCC2 | 8.6%
60 | COCCNc1ncnc2c1ncn2[C@H]1CN(Cc2ccc(OC)cc2)C[C@@H](CO)O1 | 0.2%
61 | COc1ccccc1Nc1nnc(SC(C)C(=O)NC2CC2)s1 (configuration not stated) | 1.8%
62 | CNc1nc2c(C)cccn2c(=O)c1C=Nc1ccc(OC)cc1 | -1.8%
63 | Cc1cc(=O)cc(C)[nH]1 | -3.9%
64 | CCn1c(-c2ccoc2C)n[nH]c1=S | 0.6%
65 | CC1CCCCC1NC(=O)Cn1c(=O)cnc2ccccc21 (configuration not stated) | 25.2%
66 | O=C(NCc1ccccc1)C(c1ccccc1)N(C(=O)c1csnn1)c1ccc(F)cc1 (configuration not stated) | 56.4% (active)

Row | Structure (SMILES) | inhibition
67 | COc1ccc(C23NCCN2C(=O)c2ccccc23)cc1 (configuration not stated) | 8.9%
68 | CN(C)CCNC(=O)c1cccc(-c2cnc3c(NC=O)cc(-c4cccc(C(F)(F)F)c4)cn23)c1 | 39.3%
69 | COc1ccccc1C1=CC(=O)CCC1 | 47.3%
70 | CCOC(=O)N1CCC(Nc2c(NCCN3CCN(c4cccc(Cl)c4)CC3)c(=O)c2=O)CC1 | 1.5%
71 | CC[C@@H]1CCCCc2ccccc2[C@@H](C(=O)C[C@H](O)CC(C)=O)OC1=O | -4.4%
72 | CC(C)(C)c1ccc(C(=O)N2CCN(CCNC(=O)C(=O)Nc3ccc(F)cc3)CC2)cc1 | -0.5%
73 | CC(C)Cn1cnc2c(SCc3ccc(Cl)cc3)nc(N)nc21 | 90.1% (active)
74 | C#CCOc1ccc(/C=C2/C(=O)ON=C2C)cc1OCC | -12.5%
75 | COc1ccc(S(=O)(=O)N(C)C)cc1NC(=O)COC(=O)c1n[nH]c2ccccc12 | -22.7%
76 | C[C@H](CO)N1C[C@H](C)[C@@H](CN(C)Cc2ccc3c(c2)OCO3)OCc2cnnn2CCCC1=O | 2.5%
77 | CCCCn1nnnc1C1(C)CCC(=O)N1Cc1ccc(OC)c(OC)c1 (configuration not stated) | -1.7%
78 | O=S(=O)(c1ccccc1)N(Cc1cccc(F)c1)c1ccccc1 | 65.4% (active)
79 | COc1ccc(-c2oc3ncn(Cc4ccco4)c(=N)c3c2-c2ccc(OC)cc2)cc1 | 24.9%
80 | COCCCn1c(SCC(=O)Nc2oc(C)c3c(C)n[nH]c(=O)c23)nc2sc3c(c2c1=O)CCC3 | -0.6%
81 | Cn1cnc(S(=O)(=O)Nc2ccc3c(c2)OCCO3)c1 | 5.9%
82 | Cc1ccccc1CN1C[C@@H]2C[C@@H](c3cn(C)nc3-c3ccccc3)N3CCC[C@@]23C1=O | 82.4% (active)
83 | O=C(Cc1csc(Nc2nc(=S)[nH]c3ccccc23)n1)NCCCN1CCN(c2cccc(Cl)c2)CC1 | 56.9% (active)
84 | COc1ccc(CC(=O)N[C@@H]2c3cc(OC)c(OC)cc3C[C@H]2OCc2ccccc2)cc1 | -2.2%
85 | CCN1C(=O)[C@H]2[C@@H](c3ccc(-c4ccc(F)cc4)cc3)N[C@@](Cc3ccccc3)(C(=O)OC)[C@H]2C1=O | 97.9% (active)
86 | Cc1cccc(C)c1NC(=O)C(Cl)C(=O)c1ccccc1 (configuration not stated) | 72.7% (active)
87 | Cc1ccc(-c2cnc(NC(=O)CCC(=O)N(C)Cc3ccccc3)n2C)cc1 | -1.9%
88 | COC(=O)[C@H](C)[C@H]1C[C@]1(C)[C@H](NC(=O)OCc1ccccc1)c1ccccc1 | 5.6%

Row | Structure (SMILES) | inhibition
89 | Cn1sc(=O)c2cc(S(=O)(=O)NC3CC3)ccc21 | 100% (active)
90 | Cc1cc2oc(=O)cc(CN(C)Cc3ccccc3)c2cc1Cl | -1.1%
91 | Cc1cc(NC(=O)CSc2ncc(C(F)(F)F)cc2Cl)no1 | 5.6%
92 | C=CCn1c(SCC(=O)Nc2ccc(NC(C)=O)cc2)nc2sc(C)c(C)c2c1=O | -3.1%
93 | COc1cccc(CNc2nc(NCc3ccccc3OC)nc3ccsc23)c1 | 73.8% (active)
94 | CCN(CC)S(=O)(=O)c1ccc(NC(=O)CN(c2cccc(F)c2)S(C)(=O)=O)cc1 | -6%
95 | O=C(CC(n1cncn1)C(Cl)(Cl)Cl)c1ccc([N+](=O)[O-])cc1 (configuration not stated) | 67.9% (active)
96 | NC(=O)c1ccccc1N(Cc1ccccc1)S(=O)(=O)c1ccccc1 | 11.2%
97 | CC(=O)NC(c1ccccc1)c1nc(-c2cccc(C(C)C)c2)cs1 (configuration not stated) | -1.9%
98 | CC(=O)N1CCc2cc(S(=O)(=O)Nc3ccccc3N3CCN(C)CC3)ccc21 | 3.6%
99 | Cc1ccc(-c2nnn(CC(=O)N(Cc3ccco3)C(C(=O)NC(C)(C)C)c3ccncc3)n2)o1 (configuration not stated) | 3.8%
100 | Cc1ccccc1OS(=O)(=O)c1cccc([N+](=O)[O-])c1 | -1.4%
101 | Cc1cccc(-n2c(Cc3cc(=O)[nH]c(=O)[nH]3)nnc2SCC(=O)Nc2cccc(C(F)(F)F)c2)c1 | -9.1%
102 | NNC(=O)C1CC(O)CN1S(=O)(=O)c1ccc(Cl)cc1 (configuration not stated) | -0.1%
103 | Cc1ccc(N(C(=O)CNC(=O)c2ccco2)C(C(=O)NC2CCCC2)c2ccncc2)cc1 (configuration not stated) | -16.9%
104 | Cc1ccc(NC(=O)Nc2cc(-c3ccccc3)nn2C)cc1Cl | 3%
105 | CCCCc1ccc(NC(=S)NCCCN2CCOCC2)cc1 | 67% (active)
106 | Cc1cccc(C)c1NC(=O)COC(=O)c1ccccc1O | -9.6%
107 | CN(C)CCNC(=O)c1ccc(-c2cn3c(-c4ccc(Oc5ccccc5)cc4)cnc3cn2)cc1 | 57.2% (active)
